# In PubChem BioAssay AID1942 (Johns Hopkins Ion Channel Center, 2009):
# The campaign covered roughly 2,400 compounds. About 580 (24%) were called active.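 Rule for the calls: active = activity change at or above the mean plus 3 SD of buffer wells without dofetilide, per plate; inactive = the rest.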 Not all results are given here.
# Target: Potassium voltage-gated channel subfamily KQT member 2 (Rattus norvegicus) (UniProt O88943)
# Test: rat KCNQ2 channel activation by compounds alone, confirmation, counter-screen for hERG block protector project, cell-based, CHO, FluxOR thallium flux (AID 1942);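 note: normalized value minus buffer-control mean plus three SD of buffer wells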
# Conditions: CHO-KCNQ2 cells, FluxOR thallium flux fluorescence; at 10 µM; hits give high values
# Sequence of Potassium voltage-gated channel subfamily KQT member 2 (Rattus norvegicus) (O88943 whole entry, looked up): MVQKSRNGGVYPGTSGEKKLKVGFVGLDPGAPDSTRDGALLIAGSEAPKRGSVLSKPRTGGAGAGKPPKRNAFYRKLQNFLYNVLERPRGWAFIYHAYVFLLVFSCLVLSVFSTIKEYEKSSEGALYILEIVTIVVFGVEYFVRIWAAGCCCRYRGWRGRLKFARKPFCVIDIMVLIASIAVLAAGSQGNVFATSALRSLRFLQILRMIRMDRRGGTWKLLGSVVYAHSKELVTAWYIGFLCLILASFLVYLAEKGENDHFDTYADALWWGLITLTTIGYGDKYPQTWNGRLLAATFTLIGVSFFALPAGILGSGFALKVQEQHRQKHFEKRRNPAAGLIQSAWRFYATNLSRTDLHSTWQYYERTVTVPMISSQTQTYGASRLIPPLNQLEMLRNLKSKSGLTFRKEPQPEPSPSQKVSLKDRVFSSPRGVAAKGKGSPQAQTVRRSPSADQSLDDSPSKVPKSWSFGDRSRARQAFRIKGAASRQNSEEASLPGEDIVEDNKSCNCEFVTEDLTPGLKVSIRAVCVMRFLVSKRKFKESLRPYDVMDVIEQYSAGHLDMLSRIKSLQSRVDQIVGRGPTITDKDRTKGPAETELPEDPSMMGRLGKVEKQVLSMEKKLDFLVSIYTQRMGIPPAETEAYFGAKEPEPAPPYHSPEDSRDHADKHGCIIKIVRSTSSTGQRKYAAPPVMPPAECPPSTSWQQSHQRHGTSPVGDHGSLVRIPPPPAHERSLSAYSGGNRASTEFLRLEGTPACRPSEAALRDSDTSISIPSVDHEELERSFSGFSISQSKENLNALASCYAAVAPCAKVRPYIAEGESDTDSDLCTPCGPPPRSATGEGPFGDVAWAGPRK
row,Structure (SMILES),"activity change, less the hit threshold"
1,CC/C(=N\NC(=O)c1nnn(-c2nonc2N)c1-c1cccs1)c1ccccc1,-13.9% (inactive)
2,Cc1ccccc1OCC(=O)N=Nc1c(O)n(C)c2ccccc12,-2.4% (inactive)
3,CC(=O)c1c(NC(=O)c2ccccc2)[nH]c(-c2ccccc2)nc1=S,7% (active)
4,C=CCn1c(=S)[nH]c2scc(-c3cccs3)c2c1=O,93.7% (active)
5,O=C(Cn1nnc(-c2cccc(C(F)(F)F)c2)n1)N1CCCCCC1,13.3% (active)
6,CCN(CC)S(=O)(=O)c1ccc2[nH]c(=O)cc(C(=O)Nc3cccc(C(C)=O)c3)c2c1,-14.9% (inactive)
7,COc1cc(/C=C2/SC(=S)N(CC(=O)O)C2=O)ccc1OCC(=O)Nc1ccc(C)c(C)c1,-18.3% (inactive)
8,CCCCCCC1CCC(C(=O)N2CCOCC2)CC1 (centres undefined),5.9% (active)
9,COc1cc(NC(=O)c2ccccc2)c(OC)cc1NC(=O)Cc1ccc(Br)cc1,12.3% (active)
10,O=C(OCc1ccccc1)/C(=C/c1cccc([N+](=O)[O-])c1)NC(=O)c1ccco1,-19.1% (inactive)
11,Cc1cc(NC(=O)Cn2c(=O)n(Cc3ccccc3)c(=O)c3ccccc32)no1,-19.9% (inactive)
12,COc1ccc(C(C(=O)NC(C)(C)C)N(C(=O)CCC(=O)Nc2cc(C)on2)c2cccc(F)c2)cc1 (centres undefined),-14.9% (inactive)
13,Cc1ccsc1/C=N/NC(=O)CNC(=O)c1ccccc1,-13.4% (inactive)
14,O=C(N/N=C/c1ccccn1)c1sc2ccccc2c1Cl,27.4% (active)
15,O=C(NC(=S)NC1CCCc2ccccc21)c1ccco1 (centres undefined),7% (active)
16,COc1ccc(-c2csc(NC(=S)NC(=O)c3ccco3)n2)cc1Br,-3.7% (inactive)
17,Cc1cc(NC(=O)CSc2nnc(Nc3ccccc3)s2)no1,-25.4% (inactive)
18,COc1ccc(C(=O)NC(=S)N(C)C2CCCCC2)cc1,-3.2% (inactive)
19,COc1ccc(C(=O)NNC(=O)C(=O)Nc2ccc(C)c(Cl)c2)cc1,-0.2% (inactive)
20,Cc1ccccc1NC1=C/C(=N\S(=O)(=O)c2ccc(C(=O)O)cc2)c2ccccc2C1=O,10% (active)
21,COC(=O)c1cc2sc(Cl)cc2n1CC(=O)NCC1CCCO1 (centres undefined),-16.1% (inactive)
22,COc1ccc(C(=O)Nc2ccc(-n3nncc3C(C)(C)C)cc2)cc1,17.5% (active)

row,Structure (SMILES),"activity change, less the hit threshold"
1,CCc1ccccc1N(CC(=O)NC(C)c1ccccc1)S(C)(=O)=O (centres undefined),-20.5% (inactive)
2,Cc1ccc(C(=O)N2CCN(c3ccccc3)CC2)cc1S(=O)(=O)N1CCCC1,1.9% (active)
3,Cc1nnc(SCC2=C(C(=O)O)N3C(=O)C(NC(=O)Cn4nc(C(F)F)cc4C)C3SC2)s1 (centres undefined),-16.5% (inactive)
4,NC(=O)C1CCN(C(=O)c2cc3c(s2)CCCC3)CC1,12% (active)
5,C=CCn1c(-c2cc(-c3ccc(C)cc3)nc3ccccc23)n[nH]c1=S,-9.8% (inactive)
6,Cc1ccc(Cl)cc1NC(=S)N/N=C/c1cccc2ccccc12,-24.4% (inactive)
7,CCOC(=O)c1c(CC(C)C)csc1NC(=O)c1ccccc1C(=O)O,-7.7% (inactive)
8,Cc1ccc(Nc2nc(-c3ccncc3)cs2)cc1,-17.9% (inactive)
9,COc1cc(/C=C2/C(=O)NN(c3ccccc3)C2=O)cc(Br)c1O,-17.5% (inactive)
10,COCCn1c(=S)[nH]c2sc3c(c2c1=O)CCC(C)C3 (centres undefined),51.5% (active)
11,COc1ccc(C(=O)NC2CC3CCCC(C2)N3Cc2ccccc2)cc1 (centres undefined),-27.5% (inactive)
12,Cc1ccc(SCc2ccc(C(=O)N3CCCC3)cc2)cc1,-13.9% (inactive)
13,O=C(COc1cccc(-n2cnnn2)c1)Nc1ccc([N+](=O)[O-])cc1,-13.3% (inactive)
14,O=c1c(-c2ccccc2)nc(-c2ccccc2)cn1O,65.1% (active)
15,Cn1c(NNC(=O)C(c2ccccc2)c2ccccc2)cc(=O)n(C)c1=O,-1.8% (inactive)
16,COc1ccc(-c2cn3nc(SCC(=O)NC4CCCCC4)ccc3n2)cc1,-7.9% (inactive)
17,CCOc1ccccc1NC(=S)NC(=O)c1ccco1,-5.9% (inactive)
18,COC(=O)c1c(N2C(=O)CC(Sc3ncccc3C(=O)O)C2=O)sc(C)c1C (centres undefined),-12.9% (inactive)
19,COc1ccc(-c2csc(NC(=S)NC(=O)c3ccc4ccccc4c3)n2)cc1OC,-11.9% (inactive)
20,Cc1ccc(NS(=O)(=O)c2cn(C)c(=O)n(C)c2=O)c(C)c1,-0.5% (inactive)
21,CCCOC(=O)CN1C(=O)c2ccc(C(=O)OCCC)cc2C1=O,-12.2% (inactive)
22,Cc1cc(C)c(C(=O)c2ccc(C(=O)N3CCCCC3)cc2)c(C)c1,9.9% (active)

row,Structure (SMILES),"activity change, less the hit threshold"
1,CCOC(=O)c1n[nH]n2c1nc(=S)c1ccccc12,49.6% (active)
2,CN(Cc1ccccc1)C(=O)CCc1ccccc1,-22.5% (inactive)
3,Cc1ccccc1-c1nnn(CC(=O)NCc2ccc3c(c2)OCO3)n1,-24.5% (inactive)
4,CCCCn1c(-c2csc(C(C)C)c2)n[nH]c1=S,6.8% (active)
5,CCCOc1ccc(C(=O)NNC(=S)NC(=O)c2cccs2)cc1,-34.1% (inactive)
6,Cc1ccc(N=Nc2ccc(O)c3ncccc23)cc1,-4.3% (inactive)
7,Cc1cc(NC(=O)CSc2nc(C3CC3)nc3sc(C)c(C)c23)no1,19.9% (active)
8,Cc1ccc(C(=O)CC(=O)c2ccc(C)cc2O)cc1,-9.3% (inactive)
9,O=C1CN(S(=O)(=O)c2ccccc2)CC(=O)N1CCc1ccccc1,-18.7% (inactive)
10,CCCCCCCCCCn1c2c(c(=N)c3c1CCC3)CCC2,26.3% (active)
11,O=C(NC1CCN(c2ncccn2)CC1)c1c(F)cccc1F,-9.6% (inactive)
12,Cc1c(-c2ccccc2)sc2nc[nH]c(=S)c12,43.6% (active)
13,COc1ccc2nc(/N=C/c3c(C)[nH]n(-c4ccc(C)cc4)c3=O)sc2c1,103% (active)
14,Clc1cccc(-c2ccc(C=Nc3ccc(N4CCOCC4)cc3)o2)c1Cl,-8.8% (inactive)
15,CCN(CC(=O)NCc1ccc(Cl)cc1)C(=O)CCOc1ccc(C)cc1,-24.3% (inactive)
16,Cc1ccc(OCc2ccoc2C(=O)O)cc1C,23.9% (active)
17,O=c1c2cc(Cl)ccc2nc(-c2ccc([N+](=O)[O-])cc2)n1O,31.4% (active)
18,O=C(COc1ccc2ccccc2c1)Nc1ccc(Br)cc1C(=O)O,-9% (inactive)
19,COc1ccc(NC(=S)NC(NC(=O)c2cccc3ccccc23)C(Cl)(Cl)Cl)c([N+](=O)[O-])c1 (centres undefined),-21.8% (inactive)
20,CCCCCCCC/C=C\CCCCCCCC(=O)O,-1% (inactive)
